Measurements as given in PubChem BioAssay (NCATS).
Inconclusive results are not listed. Unmarked numbers belong to inactive results.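 The calls were made as follows, unless noted: active = compounds whose dose-response curve shows a full or clear partial loss of cell viability, called from curve shape rather than a numeric limit; inconclusive = weak partial curves or an effect only at the top dose; inactive = no dose-dependent loss of viability.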
Potency is read from the fitted curve at half-maximal effect.

Assay: Cell Viability - Jurkat (AID 426;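 active = dose-dependent loss of cell ATP signal giving a full or clear fitted curve, ranked by lower potency value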)
Conditions: qHTS
Method in brief: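 Cells of the human T-cell leukemia line Jurkat (E6-1) are seeded at 5000 per well, treated with compound across a concentration range for 40 hours at 37 °C, then lysed with CellTiter-Glo; luminescence reports ATP.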
For `NC(=S)Nc1ccccc1`, the Potency was over 92 µM. In the case of `O=C(Cl)/C=C/C(=O)Cl`, the Potency is reported as over 92 µM. `C=C(Cl)Cl` gave a Potency of over 92 µM. `ClCBr` showed a Potency of over 92 µM. With `COc1ccc(C=O)cc1OC` the Potency was over 92 µM. Work on `C=CC(=O)OCC` yielded a Potency of over 92 µM. In the case of `c1nc[nH]n1`, the Potency is reported as over 92 µM. `c1ccc2c(c1)CCCC2` showed a Potency of over 92 µM. Work on `CCCSC(=O)Cl` yielded a Potency of over 92 µM. In the case of `Clc1cccc(C(Cl)(Cl)Cl)n1`, the Potency is reported as over 92 µM. Molecule `O=NN(c1ccccc1)c1ccccc1` has a Potency of over 92 µM. For `C1CCC2CCCCC2C1` (configuration not stated), the Potency was over 92 µM. `CC(O)CCl` (configuration not stated) gave a Potency of over 92 µM.

Assay: Cell Viability - Hek293 (AID 427);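 also: cells exposed to compound for 40 hours at 37 °C before reading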
Conditions: qHTS
Method in brief: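 HEK293 cells in complete medium were exposed to compound for 40 hr at 37 °C, then cellular ATP was read by CellTiter-Glo luminescence. Data were normalized to DMSO (basal) and 100 uM tamoxifen (100% inhibition), and AC50 came from Hill fits.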
`Brc1ccccc1` gave a Potency of over 92 µM. `CCOP(=S)(OCC)SCSC(C)(C)C` gave a Potency of over 92 µM. `C=C(C)C#N` gave a Potency of over 92 µM. Work on `CCSC(=O)Cl` yielded a Potency of over 92 µM. Molecule `Cc1cccc([N+](=O)[O-])c1` has a Potency of over 92 µM. In the case of `Nc1c(Cl)c(Cl)nc(C(=O)O)c1Cl`, the Potency is reported as over 92 µM. `CC(C)(C)OOC(C)(C)C` showed a Potency of over 92 µM. `C=C(C)C(=O)OCC1CO1` (configuration not stated) gave a Potency of over 92 µM. In the case of `Cc1ccc([N+](=O)[O-])cc1C`, the Potency is reported as over 92 µM. `O=[N+]([O-])c1ccc(Cl)c(Cl)c1` showed a Potency of over 92 µM. With `C=CC(=C)C` the Potency was over 92 µM. In the case of `Cc1ccc2ccccc2c1`, the Potency is reported as over 92 µM. In the case of `Nc1ccccc1Cl`, the Potency is reported as over 92 µM. With `Clc1ccc2ccccc2c1` the Potency was over 92 µM.
